# Compound activity from PubChem BioAssay.
# Only a sample is shown.
# aSyn 5UTR act = Activators via SNCA 5'UTR binding, MLPCN; 300,000 tested, 7.1% active; alpha-synuclein 5'UTR reporter, activators screen; AID 1814; activity score, % (tested at 7.5 µM), hits read low; in the data active = activity score below about -60%
# Hits are given with their value; – = inactive.
SMILES,aSyn 5UTR act
CC(C)n1c(O)c(C2c3cc(Cl)ccc3Oc3[nH]c(=O)n(C(C)C)c(=O)c32)c(=O)[nH]c1=O (stereo not drawn),-88.4
CCCCCCn1c(=O)c(C(=O)Nc2c(C)n(C)n(-c3ccccc3)c2=O)c(O)c2ccccc21,-75.9
CC(=O)Nc1ccccc1C(=O)OCC(=O)c1ccc2c(c1)OCCO2,-61.6
CN1C(=O)NC(=O)C(C)(C2=CCCCC2)C1=O (stereo not drawn),-71.3
C/C=C(\C)C(=O)N[C@@H](c1ccccc1)[C@@H](O)C(=O)O[C@H]1C[C@@]2(O)[C@@H](OC(=O)c3ccccc3)C3[C@](C)(C(=O)[C@H](OC(C)=O)C(=C1C)C2(C)C)[C@H](O)C[C@H]1OC[C@@]31OC(C)=O (stereo partly drawn),–
O=C1NC(c2cccnc2)Nc2sc3c(c21)CCCC3 (stereo not drawn),-97.5
O=[N+]([O-])c1ccccc1-c1cc(-c2ccccc2)cc(-c2ccccc2)[n+]1Cc1ccccc1Cl,–
CC(=O)Nc1ccc(OC(=O)N2CCCCC2)cc1,–
COc1ccc2c(c1)/C(=C/c1cnc[nH]1)C(=O)N2,-61.8
Cn1ncnc2c(=O)n(C)c(=O)nc1-2,–
Cc1cc(C(=O)N=Nc2c(O)n(C)c3ccccc23)c(C)o1,-180.5
CCC(=NC(C)c1ccccc1)c1c(O)[nH]c(=O)[nH]c1=O (stereo not drawn),–
Cn1c(O)c(C(=N)COc2ccccc2)c(=O)n(C)c1=O,-67.5
COc1ccc(O)c2c(=O)c3c(OC)cc4c(c3oc12)C1C=COC1O4 (stereo not drawn),–
COc1ccc(-c2cc(=Nc3ccccc3)c3cc(C)ccc3o2)cc1,-100.2
CCOC(=O)c1ccc(NC(=O)C2C3C=CC(O3)C2C(=O)O)cc1 (stereo not drawn),-76.8
C[C@@]1(CO)[C@H](O)CC[C@@]2(C)[C@H]1CC[C@H]1C[C@@H]3C[C@@]12CC[C@]3(O)CO,–
CCCCCCn1c(=O)c(C(=O)Nc2ncccc2O)c(O)c2ccccc21,–
CN(C)c1ccc(-[n+]2c(-c3ccccc3)cc(-c3ccccc3)cc2-c2ccccc2)cc1,–
CN(C(=O)Oc1ccc(C(C)(C)C)cc1)c1ccccc1,-106.1
Cc1ccc(-c2nc(N3CCOCC3)s[n+]2-c2ccccc2)cc1,-233.1
Cc1cc(C(=O)Nc2ccccc2)nn1C(C)(C)C,-111.7
O=C(/C=C/c1ccccc1)c1c(O)n(CCc2ccccc2)c(=O)[nH]c1=O,-83.5
CCC(C)c1ccc(N2C(=O)NC(=O)/C(=C/c3cccn3CCOc3ccc(C)cc3)C2=O)cc1 (stereo not drawn),-65.0
CCN(CC)C(=O)c1ccc(NC(=O)Nc2ccccc2F)cc1,–
SMILES,aSyn 5UTR act
CCCCCn1c(=O)c(C(=O)Nc2ccccn2)c(O)c2ccccc21,–
O=Cc1cn(Cc2ccc([N+](=O)[O-])cc2)c2ccccc12,–
Nc1ccccc1C(=O)OCC(=O)N1CCc2ccccc21,-167.7
Cc1ccc(CN2C3CCCC2CC(NC(=O)Nc2cccc(F)c2)C3)cc1 (stereo not drawn),-98.7
N=C1c2ccccc2CN1CC(=O)c1ccccc1,-186.1
C=C(C=O)CC1CC(O)[C@]2(C)OC3CC4OC5C[C@]6(C)O[C@]7(C)CCC8OC9C[C@]%10(C)OC%11C(C)=CC(=O)OC%11CC%10OC9C[C@@H](C)C8OC7CC6O[C@]5(C)CC5OC5C4OC3CC2O1 (stereo partly drawn),–
COc1ccc(-c2cc(C(=O)N3CCC4(CC3)OCCO4)c3ccccc3n2)cc1,-88.2
CCCCn1c(O)c(/C(C)=N/NC(=O)Nc2ccccc2)c(=O)[nH]c1=O,-99.2
Cc1cc(NC(=O)CCl)nn1C,-93.7
Cc1cccc(-n2c(O)c(/C=C3/C(c4ccccc4)=Nc4ccccc43)c(=O)[nH]c2=O)c1,-174.0
COc1ccc(OC)c(/C=N/OC(=O)Nc2ccc(Cl)cc2)c1,-63.0
O=Cc1cn(Cc2ccc(F)cc2)c2ccccc12,–
CC[C@@]1(O)C(=O)OCc2c1cc1n(c2=O)Cc2cc3ccccc3nc2-1,–
COc1ccc(C[C@H]2NC[C@H](O)[C@H]2OC(C)=O)cc1,–
CC(=O)Nc1ccccc1C(=O)OCc1ccc(F)cc1,-84.2
C/C1=C\[C@@H](C)C/C=C/[C@H]2[C@@H]3O[C@]3(C)[C@@H](C)[C@H]3[C@H](Cc4c[nH]c5ccccc45)NC(=O)[C@]32C(=O)/C=C/C(=O)[C@@H]1O,–
CN1CCC(N(C)c2nc(-c3ccc([N+](=O)[O-])cc3)nc3ccccc23)CC1,–
CCCCCCOC(=O)c1ccccc1N,-136.0
C/C=C(\C)C(=O)OC1C(C)=C2C(C1OC(=O)CCCCC)C(C)(OC(C)=O)CC(OC(=O)CCC)C1(O)C2OC(=O)C1(C)O (stereo not drawn),–
Cn1ccc(NC(=O)CCl)n1,-70.2
Cc1ccccc1NC(=O)CCl,-71.1
CN1C(=O)C(Cc2ccc(OCc3ccccc3)cc2)C(=O)N(C)C1=O,-105.1
O=C1NC(=O)N(Cc2ccccc2)C(=O)/C1=C/C=C/c1ccco1,-296.5
CC(=O)OC(C)(C)/C=C/C(=O)C(C)(O)C1[C@H](O)C[C@@]2(C)C3CC=C4C(CC[C@@H](O)C4(C)C)[C@]3(CO)C(=O)C[C@]12C (stereo partly drawn),–
N#Cc1ccccc1NC(=O)CN1CC=C(c2ccccc2)CC1,-62.8
O=C(C1CC(c2ccccc2O)=NO1)N1CCC2(CC1)OCCO2 (stereo not drawn),-68.3
CC1=CC(=C2C(=O)NC(=S)NC2=O)C=C(C(F)(F)F)N1Cc1ccccc1,–
